The text below walks through data of PubChem BioAssay (NCI).

The structures appear in SMILES notation. About 83,000 compounds went through this panel and 20% of them were active in at least one assay; those are over-represented in the sample as a whole.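 Compound tested at a single concentration for 48 hours in 96-well plates; a percent growth value below 10 was scored as active.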 A number with no mark means an inactive call. Active and inactive are the calls of the source.

Test systems include NCI-H23 lung; NCI-H322M lung; HOP-62 NSCLC; NCI-H460 lung; HOP-92 NSCLC; NCI-H522 lung; A549/ATCC NSCLC; 786-0 renal; COLO 205 colon; DU-145 prostate; MALME-3M melanoma; MDA-MB-231 breast; SF-268 CNS; SF-295 CNS; SF-539 CNS; UACC-257 melanoma; M14 melanoma; HCT-15 colon; K-562 leukemia; RXF 393 renal.
What all share (assay): NCI-60 one-dose screen, 48 h (100 = growth as untreated, 0 = no growth, -100 = all killed)
What all share (conditions): 10 µM unless noted

Consider `N[C@@H](CC/[N+]([O-])=N/O)C(=O)O`, for which the growth in the experiment with NCI-H23 lung was 97.2%; with NCI-H322M lung, 103%; in the experiment with HOP-62 NSCLC it was 101%; with NCI-H460 lung it was 97.9%; in the experiment on HOP-92 NSCLC it was 107%; in the experiment with NCI-H522 lung, 95.7%. The growth in the experiment with A549/ATCC NSCLC is 102%; in the experiment with 786-0 renal it was 104%; in the experiment on COLO 205 colon it was 104%; in the experiment with DU-145 prostate, 97.8%; in the experiment with MALME-3M melanoma, 101%; in the experiment on MDA-MB-231 breast, 102%. For the same compound, the growth was 95.9% in the experiment with SF-268 CNS; 110% with SF-295 CNS; 95% in the experiment with SF-539 CNS; 112% with UACC-257 melanoma; 102% in the experiment on M14 melanoma; 104% in the experiment with HCT-15 colon.
With `Nc1ccc(-c2nc3cc(Oc4ccc(Oc5ccc6[nH]c(-c7ccc(N)cc7)nc6c5)cc4)ccc3[nH]2)cc1`, the growth is 78.6% in the experiment with NCI-H23 lung; 118% in the experiment with NCI-H322M lung; 107% in the experiment on HOP-62 NSCLC; 95.2% with NCI-H460 lung; 104% with HOP-92 NSCLC; 73.7% in the experiment with NCI-H522 lung. The growth with A549/ATCC NSCLC was 96.8%; in the experiment on 786-0 renal, 92%; with COLO 205 colon, 75%; in the experiment with K-562 leukemia it was 94.9%; with MALME-3M melanoma, 81.4%; with MDA-MB-231 breast, 103%. Moreover, the growth in the experiment on RXF 393 renal was 107%; in the experiment on SF-268 CNS, 113%; with SF-295 CNS, 63.4%; in the experiment on SF-539 CNS, 102%; in the experiment on UACC-257 melanoma, 95.8%; with M14 melanoma it was 94%. The growth in the experiment on HCT-15 colon was 100%.
As to `CC1=CCC(OC(=O)C(C)(C)CCC(O)(C(=O)OC2(C(C)C)CCC3(C)OC3C2)C(C)C)(C(C)C)CC1` (stereo unspecified), the growth is -73.2% (active) in the experiment with NCI-H23 lung; -93% (active) in the experiment on NCI-H322M lung; -66.7% (active) in the experiment with HOP-62 NSCLC; -84.2% (active) with NCI-H460 lung; -71.7% (active) in the experiment on HOP-92 NSCLC; -76.3% (active) in the experiment with NCI-H522 lung. The growth in the experiment with A549/ATCC NSCLC was -82.8% (active); with 786-0 renal it was -90.5% (active); in the experiment with COLO 205 colon, -61.5% (active); in the experiment on DU-145 prostate, -95.8% (active); in the experiment with MALME-3M melanoma, -84.1% (active); with MDA-MB-231 breast, -63.1% (active). The growth was -91.2% (active) in the experiment on RXF 393 renal; -74.5% (active) in the experiment with SF-268 CNS; -92.2% (active) in the experiment with SF-295 CNS; -97.3% (active) in the experiment on SF-539 CNS; -57.6% (active) with UACC-257 melanoma; -81% (active) with M14 melanoma. Moreover, the growth in the experiment on HCT-15 colon was -59.8% (active).
Regarding `COc1ccc(Nc2nc(N/N=C/c3ccc(O)cc3)nc(Nc3ccc([N+](=O)[O-])cc3)n2)cc1`, the growth with NCI-H23 lung is 103%; with NCI-H322M lung, 110%; in the experiment on HOP-62 NSCLC, 107%; in the experiment on NCI-H460 lung it was 107%; with HOP-92 NSCLC, 109%; in the experiment on NCI-H522 lung it was 95.3%. Besides, the growth in the experiment on A549/ATCC NSCLC was 104%; in the experiment on 786-0 renal, 105%; in the experiment with COLO 205 colon, 111%; in the experiment on K-562 leukemia, 103%; in the experiment on MALME-3M melanoma, 114%; in the experiment with MDA-MB-231 breast, 109%. In addition, the growth in the experiment with RXF 393 renal is 121%; with SF-268 CNS, 128%; in the experiment with SF-295 CNS, 89.2%; in the experiment on SF-539 CNS it was 110%; in the experiment with UACC-257 melanoma, 99.9%; with M14 melanoma, 108%. Besides, in the experiment on HCT-15 colon, the growth was 107%.
For `COC(=O)C1(C)COP(=O)(Nc2ccc(OC)cc2)OC1` (stereo unspecified), the growth in the experiment on NCI-H23 lung was 102%; with NCI-H322M lung, 90.3%; with HOP-62 NSCLC it was 107%; with NCI-H460 lung, 109%; in the experiment with HOP-92 NSCLC, 109%; in the experiment with NCI-H522 lung, 111%. Also, the growth in the experiment on A549/ATCC NSCLC is 98%; with 786-0 renal, 99.1%; in the experiment with COLO 205 colon, 109%; with DU-145 prostate it was 111%; in the experiment with MALME-3M melanoma it was 116%; with MDA-MB-231 breast it was 110%. The growth was 113% in the experiment with RXF 393 renal; 103% with SF-268 CNS; 107% with SF-295 CNS; 104% in the experiment on SF-539 CNS; 98.7% in the experiment on UACC-257 melanoma; 102% in the experiment on M14 melanoma. Moreover, the growth with HCT-15 colon was 108%.
As to `O=c1c2cc(F)ccc2sc2c(NCCN3CCCC3)nc3ccccc3c12`, the growth in the experiment with NCI-H23 lung is 77.1%; in the experiment with NCI-H322M lung, 69%; in the experiment with HOP-62 NSCLC it was 67.6%; with NCI-H460 lung, 12.3%; in the experiment on HOP-92 NSCLC it was 27.5%; with NCI-H522 lung, 63.8%. Besides, the growth with A549/ATCC NSCLC is 53.7%; in the experiment with 786-0 renal it was 55.6%; in the experiment on DU-145 prostate, 45.8%; in the experiment on K-562 leukemia it was -43.2% (active); in the experiment with MALME-3M melanoma, 83%; in the experiment with MDA-MB-231 breast, 30.8%. The growth in the experiment on RXF 393 renal was 38.3%; with SF-268 CNS, 47%; with SF-295 CNS it was 85.6%; in the experiment with SF-539 CNS, 61.8%; in the experiment with UACC-257 melanoma, 92%; with M14 melanoma it was 15.1%. Besides, in the experiment on HCT-15 colon, the growth was 27.6%.
Consider `COC(=O)c1c2c(c(C)[n+]([O-])c1C)C(=O)C(NCc1ccc(F)c(F)c1)=CC2=O`, for which the growth was -5.8% (active) with NCI-H23 lung; 13.4% in the experiment with NCI-H322M lung; 33.1% with HOP-62 NSCLC; 4.7% (active) in the experiment with NCI-H460 lung; 51.1% in the experiment with HOP-92 NSCLC; 22% in the experiment on NCI-H522 lung. For the same compound, the growth is 8.81% (active) in the experiment with A549/ATCC NSCLC; 48.2% in the experiment on 786-0 renal; 42% in the experiment with DU-145 prostate; 18.4% in the experiment with K-562 leukemia; -70.8% (active) in the experiment on MALME-3M melanoma; -2.52% (active) in the experiment on MDA-MB-231 breast. The growth in the experiment with RXF 393 renal is 32.2%; with SF-268 CNS it was 12%; in the experiment on SF-295 CNS, 18.2%; with SF-539 CNS it was 2.45% (active); in the experiment with UACC-257 melanoma, -30% (active); with M14 melanoma it was 4.33% (active). Further, the growth in the experiment on HCT-15 colon was 6.07% (active).
Consider `Cc1cccc2c(=O)c3c(sc12)c(N1CCNCC1)nc1ccccc13`, for which the growth was 80.4% with NCI-H23 lung; 74.5% in the experiment on NCI-H322M lung; 73.6% in the experiment with HOP-62 NSCLC; 80% in the experiment on NCI-H460 lung; 53.7% in the experiment with HOP-92 NSCLC; 82.6% in the experiment with NCI-H522 lung. For the same compound, the growth is 78.3% in the experiment with A549/ATCC NSCLC; 78.1% in the experiment on 786-0 renal; 67.5% in the experiment with DU-145 prostate; -23% (active) in the experiment on K-562 leukemia; 98.6% in the experiment on MALME-3M melanoma; 56.3% with MDA-MB-231 breast. Further, the growth is 72.2% in the experiment on RXF 393 renal; 76.1% in the experiment on SF-268 CNS; 93.5% in the experiment on SF-295 CNS; 75.8% in the experiment on SF-539 CNS; 96.6% in the experiment on UACC-257 melanoma; 74% in the experiment on M14 melanoma. Further, in the experiment with HCT-15 colon, the growth was 25.9%.
